Measured values: PubChem BioAssay (NCI)
Compounds without any hit were thinned out: in the full panel of roughly 79,000, 15% have a hit. A number with no mark means an inactive call. Activity calls are given as the source filed them. Rule as the data show it: active = growth inhibition above about 70%; inactive = the rest.

What was measured:
[1] = NCI Yeast Anticancer Drug Screen. Data for the rad52 strain (AID 147);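 also: 0% = growth of vehicle-treated control cultures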; conditions: S. cerevisiae rad52 mutant growth inhibition, hits give high values
How it was run: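 Inhibition of yeast growth, referenced to vehicle controls, was the measured output for a strain with defective DNA damage repair.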

[2] = NCI Yeast Anticancer Drug Screen. Data for the wt1 strain (AID 149);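 also: 0% = growth of vehicle-treated wt1 cultures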; conditions: S. cerevisiae wt1 strain (SPY 50644) growth inhibition, hits give high values
How it was run: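 The wt1 strain was treated with compounds, and growth was compared with vehicle-treated cultures to give inhibition.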

[3] = NCI Yeast Anticancer Drug Screen. Data for the rad50EPP+ strain (AID 151);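 also: 0% = growth of vehicle-treated control cultures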; conditions: S. cerevisiae rad50 mutant strain, hits give high values
How it was run: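 Genetically defined yeast (rad50EPP+, DNA damage repair alteration) is grown with compound, and inhibition of growth is expressed relative to vehicle-treated controls.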

[4] = NCI Yeast Anticancer Drug Screen. Data for the mgt1 strain (AID 153); conditions: S. cerevisiae mgt1 mutant growth inhibition, hits give high values
How it was run: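 In the mgt1 strain, test compounds were added and growth inhibition was determined relative to vehicle-treated controls.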

[5] = NCI Yeast Anticancer Drug Screen. Data for the rad50 strain (AID 155);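 also: 0% = growth of vehicle-only cultures of the same strain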; conditions: S. cerevisiae rad50 strain growth inhibition, hits give high values
How it was run: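 Cells are treated with compound, grown, and their growth is then scored against vehicle-only cultures of the same repair-deficient yeast strain.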

[6] = NCI Yeast Anticancer Drug Screen. Data for the mec2-1 strain (AID 157); conditions: S. cerevisiae mec2-1 strain, hits give high values
How it was run: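 Each compound was tested on mec2-1 yeast, a strain altered in DNA damage repair or cell cycle control. Growth inhibition is reported relative to vehicle.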

[7] = NCI Yeast Anticancer Drug Screen. Data for the rad14 strain (AID 159);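 also: 0% = growth of vehicle-treated control cultures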; conditions: S. cerevisiae rad14 strain growth inhibition, hits give high values
How it was run: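 Readout: yeast growth inhibition, referenced to vehicle-only cultures. Strain bears a defined alteration in DNA damage repair.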

[8] = NCI Yeast Anticancer Drug Screen. Data for the sgs1 mgt1 strain (AID 161);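 also: 0% = growth of cultures given vehicle only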; conditions: S. cerevisiae sgs1 mgt1 strain, hits give high values
How it was run: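 Test agents were incubated with a DNA-repair-mutant yeast strain. Growth was then read and compared against vehicle-treated controls.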

[9] = NCI Yeast Anticancer Drug Screen. Data for the CLN2oe strain (AID 163);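 also: 0% = growth of vehicle-only control cultures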; conditions: S. cerevisiae CLN2oe strain, hits give high values
How it was run: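 First, the altered yeast strain was treated with each compound; second, its growth was measured; finally, inhibition was derived by comparison with vehicle controls.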

[10] = NCI Yeast Anticancer Drug Screen. Data for the cln2 rad14 strain (AID 165);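 also: 0% = growth equal to vehicle treated cultures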; conditions: S. cerevisiae cln2 rad14 strain, hits give high values
How it was run: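 Test compounds were added to cln2 rad14 yeast cultures; inhibition of growth was then determined by comparison with vehicle treatment.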

[11] = NCI Yeast Anticancer Drug Screen. Data for the bub3 strain (AID 167); conditions: S. cerevisiae bub3 mutant strain, hits give high values
How it was run: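 Part of a panel of yeast mutants defective in DNA damage repair or cell cycle regulation. Each strain is grown with compound, and inhibition is calculated relative to solvent-treated cultures.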

[12] = NCI Yeast Anticancer Drug Screen. Data for the wt2 strain (AID 169);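 also: 0% = growth of vehicle-treated yeast cultures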; conditions: S. cerevisiae wt2 strain growth inhibition, hits give high values
How it was run: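 The panel's yeast strains carry defined changes in DNA repair or cell cycle genes. Each strain is grown with compound, and growth loss is scored relative to vehicle.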

[13] = NCI Yeast Anticancer Drug Screen. Data for the mlh1 strain (AID 171);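 also: 0% = growth of vehicle-treated control cultures of the same strain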; conditions: S. cerevisiae mlh1 strain growth inhibition, hits give high values
How it was run: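 Inhibition values reflect reduced yeast growth in the presence of compound, referenced to vehicle controls, using a strain chosen for its alteration in DNA repair or cell cycle control.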

[14] = NCI Yeast Anticancer Drug Screen. Data for the sgs1 strain (AID 173);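 also: 0% = growth of vehicle-only control cultures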; conditions: S. cerevisiae sgs1 mutant, hits give high values
How it was run: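 Vehicle-treated cultures served as reference for growth inhibition of a yeast strain altered in DNA damage repair or cell cycle control after compound exposure.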

[15] = NCI Yeast Anticancer Drug Screen. Data for the mlh1 rad18 strain (AID 175); conditions: S. cerevisiae mlh1 rad18 strain growth inhibition, hits give high values
How it was run: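 Inhibition values reflect reduced growth of mutant yeast versus vehicle-treated controls following compound exposure; the mutations affect DNA damage repair.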

[16] = NCI Yeast Anticancer Drug Screen. Data for the rad18 strain (AID 177); conditions: S. cerevisiae rad18 mutant growth inhibition, hits give high values
How it was run: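 Steps: expose repair-mutant yeast to compound; measure growth; express as inhibition relative to vehicle control.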

[17] = at 5.0 µM (retest, dose inferred, filed as 0.5)
[18] = at 50.0 µM (retest, dose inferred, filed as 5.0)

## O=C1CSc2cc([N+](=O)[O-])ccc2N1
[1]; at 1.2 µM
  growth inhibition: 10%
[1]; at 3.7 µM
  growth inhibition: 6%
[1]; at 11.0 µM
  growth inhibition: 9%
[1]; at 33.0 µM
  growth inhibition: 16%
[1]; at 100.0 µM
  growth inhibition: 15%
[2]; at 1.2 µM
  growth inhibition: 4%
[2]; at 3.7 µM
  growth inhibition: 12%
[2]; at 11.0 µM
  growth inhibition: 5%
[2]; at 33.0 µM
  growth inhibition: 18%
[2]; at 100.0 µM
  growth inhibition: -20%
[3]; at 1.2 µM
  growth inhibition: -9%
[3]; at 3.7 µM
  growth inhibition: 3%
[3]; at 11.0 µM
  growth inhibition: -4%
[3]; at 33.0 µM
  growth inhibition: 3%
[3]; at 100.0 µM
  growth inhibition: -6%
[4]; at 1.2 µM
  growth inhibition: 0%
[4]; at 3.7 µM
  growth inhibition: 3%
[4]; at 11.0 µM
  growth inhibition: -3%
[4]; at 33.0 µM
  growth inhibition: -8%
[4]; at 100.0 µM
  growth inhibition: 3%
[5]; at 1.2 µM
  growth inhibition: -20%
[5]; at 3.7 µM
  growth inhibition: -6%
[5]; [17]
  growth inhibition: -1%
[5]; at 11.0 µM
  growth inhibition: -22%
[5]; at 33.0 µM
  growth inhibition: -18%
[5]; [18]
  growth inhibition: -14%
[5]; at 50.0 µM
  growth inhibition: 21.1%
[5]; at 100.0 µM
  growth inhibition: -17%
[6]; at 1.2 µM
  growth inhibition: -4%
[6]; at 3.7 µM
  growth inhibition: -5%
[6]; [17]
  growth inhibition: -31%
[6]; at 11.0 µM
  growth inhibition: -10%
[6]; at 33.0 µM
  growth inhibition: -21%
[6]; [18]
  growth inhibition: -12%
[6]; at 50.0 µM
  growth inhibition: -18.1%
[6]; at 100.0 µM
  growth inhibition: -22%
[7]; at 1.2 µM
  growth inhibition: -16%
[7]; at 3.7 µM
  growth inhibition: -7%
[7]; at 11.0 µM
  growth inhibition: -6%
[7]; at 33.0 µM
  growth inhibition: -10%
[7]; at 100.0 µM
  growth inhibition: -11%
[8]; [17]
  growth inhibition: -14%
[8]; [18]
  growth inhibition: -14%
[8]; at 50.0 µM
  growth inhibition: -11%
[9]; at 1.2 µM
  growth inhibition: -3%
[9]; at 3.7 µM
  growth inhibition: -14%
[9]; at 11.0 µM
  growth inhibition: -8%
[9]; at 33.0 µM
  growth inhibition: -19%
[9]; at 100.0 µM
  growth inhibition: -13%
[10]; [17]
  growth inhibition: 23%
[10]; [18]
  growth inhibition: 27%
[10]; at 50.0 µM
  growth inhibition: 22.4%
[11]; at 1.2 µM
  growth inhibition: 8%
[11]; at 3.7 µM
  growth inhibition: 9%
[11]; [17]
  growth inhibition: 0%
[11]; at 11.0 µM
  growth inhibition: 23%
[11]; at 33.0 µM
  growth inhibition: 74% (active)
[11]; [18]
  growth inhibition: 79% (active)
[11]; at 50.0 µM
  growth inhibition: 70.2% (active)
[11]; at 100.0 µM
  growth inhibition: 91% (active)
[12]; at 1.2 µM
  growth inhibition: 19%
[12]; at 3.7 µM
  growth inhibition: 23%
[12]; at 11.0 µM
  growth inhibition: 14%
[12]; at 33.0 µM
  growth inhibition: 21%
[12]; at 100.0 µM
  growth inhibition: 4%
[13]; at 1.2 µM
  growth inhibition: 18%
[13]; at 3.7 µM
  growth inhibition: 5%
[13]; at 11.0 µM
  growth inhibition: 6%
[13]; at 33.0 µM
  growth inhibition: 0%
[13]; at 100.0 µM
  growth inhibition: -22%
[14]; at 1.2 µM
  growth inhibition: 19%
[14]; at 3.7 µM
  growth inhibition: 19%
[14]; at 11.0 µM
  growth inhibition: 17%
[14]; at 33.0 µM
  growth inhibition: 36%
[14]; at 100.0 µM
  growth inhibition: 11%
[15]; [17]
  growth inhibition: -15%
[15]; [18]
  growth inhibition: -2%
[15]; at 50.0 µM
  growth inhibition: -5.25%
[16]; at 1.2 µM
  growth inhibition: 0%
[16]; at 3.7 µM
  growth inhibition: -18%
[16]; at 11.0 µM
  growth inhibition: -3%
[16]; at 33.0 µM
  growth inhibition: -2%
[16]; at 100.0 µM
  growth inhibition: -13%

## CSc1nc(=S)[nH]c2c1c(C)nn2-c1ccccc1
[1]; at 1.2 µM
  growth inhibition: 11%
[1]; at 3.7 µM
  growth inhibition: 18%
[1]; at 11.0 µM
  growth inhibition: 12%
[1]; at 33.0 µM
  growth inhibition: 11%
[1]; at 100.0 µM
  growth inhibition: 41%
[2]; at 1.2 µM
  growth inhibition: 11%
[2]; at 3.7 µM
  growth inhibition: -2%
[2]; at 11.0 µM
  growth inhibition: -1%
[2]; at 33.0 µM
  growth inhibition: -4%
[2]; at 100.0 µM
  growth inhibition: 1%
[3]; at 1.2 µM
  growth inhibition: -17%
[3]; at 3.7 µM
  growth inhibition: -16%
[3]; at 11.0 µM
  growth inhibition: -24%
[3]; at 33.0 µM
  growth inhibition: -10%
[3]; at 100.0 µM
  growth inhibition: 14%
[4]; at 1.2 µM
  growth inhibition: -19%
[4]; at 3.7 µM
  growth inhibition: -15%
[4]; at 11.0 µM
  growth inhibition: -3%
[4]; at 33.0 µM
  growth inhibition: 7%
[4]; at 100.0 µM
  growth inhibition: 35%
[5]; at 1.2 µM
  growth inhibition: 12%
[5]; at 3.7 µM
  growth inhibition: -1%
[5]; [17]
  growth inhibition: 39%
[5]; at 11.0 µM
  growth inhibition: 11%
[5]; at 33.0 µM
  growth inhibition: 11%
[5]; [18]
  growth inhibition: 91% (active)
[5]; at 50.0 µM
  growth inhibition: 50.8%
[5]; at 100.0 µM
  growth inhibition: 11%
[6]; at 1.2 µM
  growth inhibition: 3%
[6]; at 3.7 µM
  growth inhibition: -6%
[6]; [17]
  growth inhibition: 16%
[6]; at 11.0 µM
  growth inhibition: 1%
[6]; at 33.0 µM
  growth inhibition: -1%
[6]; [18]
  growth inhibition: 97% (active)
[6]; at 50.0 µM
  growth inhibition: 45.8%
[6]; at 100.0 µM
  growth inhibition: 3%
[7]; at 1.2 µM
  growth inhibition: 9%
[7]; at 3.7 µM
  growth inhibition: 18%
[7]; at 11.0 µM
  growth inhibition: 28%
[7]; at 33.0 µM
  growth inhibition: 23%
[7]; at 100.0 µM
  growth inhibition: 34%
[8]; [17]
  growth inhibition: 42%
[8]; [18]
  growth inhibition: 98% (active)
[8]; at 50.0 µM
  growth inhibition: 72.1% (active)
[9]; at 1.2 µM
  growth inhibition: -8%
[9]; at 3.7 µM
  growth inhibition: 0%
[9]; at 11.0 µM
  growth inhibition: -4%
[9]; at 33.0 µM
  growth inhibition: 3%
[9]; at 100.0 µM
  growth inhibition: -14%
[10]; [17]
  growth inhibition: 3%
[10]; [18]
  growth inhibition: 62%
[10]; at 50.0 µM
  growth inhibition: 33.8%
[11]; at 1.2 µM
  growth inhibition: -16%
[11]; at 3.7 µM
  growth inhibition: -6%
[11]; [17]
  growth inhibition: 39%
[11]; at 11.0 µM
  growth inhibition: -15%
[11]; at 33.0 µM
  growth inhibition: -17%
[11]; [18]
  growth inhibition: 97% (active)
[11]; at 50.0 µM
  growth inhibition: 64%
[11]; at 100.0 µM
  growth inhibition: -14%
[12]; at 1.2 µM
  growth inhibition: -14%
[12]; at 3.7 µM
  growth inhibition: 3%
[12]; at 11.0 µM
  growth inhibition: 5%
[12]; at 33.0 µM
  growth inhibition: 12%
[12]; at 100.0 µM
  growth inhibition: 27%
[13]; at 1.2 µM
  growth inhibition: 11%
[13]; at 3.7 µM
  growth inhibition: 9%
[13]; at 11.0 µM
  growth inhibition: 32%
[13]; at 33.0 µM
  growth inhibition: 21%
[13]; at 100.0 µM
  growth inhibition: 41%
[14]; at 1.2 µM
  growth inhibition: 7%
[14]; at 3.7 µM
  growth inhibition: -1%
[14]; at 11.0 µM
  growth inhibition: 9%
[14]; at 33.0 µM
  growth inhibition: 16%
[14]; at 100.0 µM
  growth inhibition: 39%
[15]; [17]
  growth inhibition: 26%
[15]; [18]
  growth inhibition: 84% (active)
[15]; at 50.0 µM
  growth inhibition: 52.1%
[16]; at 1.2 µM
  growth inhibition: 10%
[16]; at 3.7 µM
  growth inhibition: -10%
[16]; at 11.0 µM
  growth inhibition: 4%
[16]; at 33.0 µM
  growth inhibition: -5%
[16]; at 100.0 µM
  growth inhibition: 36%
